{"source": "PubChem BioAssay", "key": {"[1]": {"assay": "polyglutamine-triggered caspase-3 activation inhibitors, cell-based (AID 1583)", "conditions": "polyglutamine-induced caspase-3 activation, cell assay; stronger effect = higher value; concentration not given here"}, "[2]": {"assay": "suppressors of polyQ aggregation in yeast, 75Q-TubU reporter (AID 1593)", "conditions": "Yeast 75Q polyglutamine aggregation reporter"}, "[3]": {"assay": "rescue of polyQ-huntingtin neuronal dysfunction in worms, whole organism, C. elegans mechanosensory neurons, N-terminal huntingtin (AID 1599)", "conditions": "touch response, stronger effect = higher value"}, "[4]": {"assay": "inhibitors of mitochondrial cytochrome c release, biochemical, purified mitochondria (AID 1603);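 note: mouse liver mitochondria challenged with calcium chloride; signal normalized to the plate average as 100%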", "conditions": "stronger effect = lower value"}, "[5]": {"assay": "inhibitors of polyQ protein aggregation (AID 1604)", "conditions": "polyglutamine-induced protein aggregation inhibition assay; stronger effect = higher value; tested at 2.5 µM"}, "[6]": {"assay": "enhancers of glutamate uptake in motor neurons, MN-1 cell line (AID 1612);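 note: tested at 1 µM final; 0% = mean of DMSO vehicle wells on each plate; positive means more glutamate uptake than control and negative means less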", "conditions": "MN-1 motor neuron cells, stronger effect = higher value"}, "[7]": {"assay": "reducers of polyQ inclusions in PC12 cells, cell-based, NGF-treated PC12, GFPQ80 (AID 1614);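 note: lower means fewer inclusions and 0 means no inclusions at all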", "conditions": "PC12 NGF-treated GFP-polyQ80 inclusion reduction"}, "[8]": {"assay": "suppressors of polyglutamine aggregation in yeast, 75Q-TubH (AID 1616)", "conditions": "S. cerevisiae 75Q-TubH polyglutamine aggregation suppression; stronger effect = higher value"}, "[9]": {"assay": "growth inhibition of DIPG glioma cells, dose response, cell-based, SU-DIPG-XVII, MIPE5.0, CellTiter-Glo, qHTS (AID 1347060; cut-off not given, nearly all actives have AC50 up to about 26 µM;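 for AC50: cells exposed to compound for 48 hours before viability readout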)", "conditions": "SU-DIPG-XVII viability, CellTiter-Glo ATP luminescence"}, "[10]": {"target": "ATP-dependent translocase ABCB1 (Homo sapiens) (UniProt P08183)", "sequence (P08183 whole entry, looked up)": "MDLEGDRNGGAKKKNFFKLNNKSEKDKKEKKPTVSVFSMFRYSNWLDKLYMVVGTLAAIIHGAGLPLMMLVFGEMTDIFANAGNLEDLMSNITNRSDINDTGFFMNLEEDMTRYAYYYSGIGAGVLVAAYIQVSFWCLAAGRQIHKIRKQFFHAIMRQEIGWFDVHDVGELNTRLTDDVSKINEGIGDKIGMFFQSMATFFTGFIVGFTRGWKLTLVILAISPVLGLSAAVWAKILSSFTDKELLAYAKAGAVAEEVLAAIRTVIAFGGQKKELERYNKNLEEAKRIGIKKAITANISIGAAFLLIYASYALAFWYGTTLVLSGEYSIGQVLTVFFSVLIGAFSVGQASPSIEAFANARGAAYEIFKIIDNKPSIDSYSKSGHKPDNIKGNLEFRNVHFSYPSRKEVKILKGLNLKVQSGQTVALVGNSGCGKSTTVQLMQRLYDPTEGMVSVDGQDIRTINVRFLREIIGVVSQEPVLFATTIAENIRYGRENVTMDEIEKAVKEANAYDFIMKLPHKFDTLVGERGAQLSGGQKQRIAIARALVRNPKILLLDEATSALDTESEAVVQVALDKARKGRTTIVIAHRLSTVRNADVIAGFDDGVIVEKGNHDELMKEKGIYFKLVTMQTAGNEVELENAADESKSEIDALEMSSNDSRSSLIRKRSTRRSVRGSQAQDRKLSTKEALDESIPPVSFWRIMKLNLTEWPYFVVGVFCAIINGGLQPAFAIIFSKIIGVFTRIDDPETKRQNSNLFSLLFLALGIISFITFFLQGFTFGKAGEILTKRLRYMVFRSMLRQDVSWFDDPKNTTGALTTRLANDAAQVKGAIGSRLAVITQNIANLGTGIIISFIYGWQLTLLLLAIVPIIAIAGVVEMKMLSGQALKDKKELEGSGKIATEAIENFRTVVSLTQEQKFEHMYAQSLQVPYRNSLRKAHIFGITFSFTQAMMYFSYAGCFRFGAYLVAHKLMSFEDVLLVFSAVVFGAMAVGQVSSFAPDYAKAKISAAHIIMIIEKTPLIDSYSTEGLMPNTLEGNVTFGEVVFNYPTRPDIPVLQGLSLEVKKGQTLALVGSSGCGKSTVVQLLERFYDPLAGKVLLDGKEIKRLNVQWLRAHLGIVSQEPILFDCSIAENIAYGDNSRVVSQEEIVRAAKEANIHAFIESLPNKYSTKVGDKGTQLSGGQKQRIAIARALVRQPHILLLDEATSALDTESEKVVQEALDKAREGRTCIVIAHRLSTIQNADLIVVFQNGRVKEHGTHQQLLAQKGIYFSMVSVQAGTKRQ", "assay": "MDR1 (ABCB1) efflux transporter inhibition, cell-based (AID 377; in the data active = fluorescence slope change above about 50%)", "conditions": "MDR1-expressing cells, fluorescent substrate accumulation slope; stronger effect = higher value; concentration not given here"}, "[11]": {"assay": "circadian clock period modulators, cell-based, LOPAC library, luminescence reporter (AID 2774);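 note: values are relative to mean of DMSO wells on each plate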", "conditions": "circadian reporter cells, at 7 µM, actives lie on both sides"}, "[12]": {"tested_on": "Hepatitis C virus NS3 helicase", "assay": "HCV NS3 helicase inhibitors, primary screen, biochemical, fluorescence polarization, LOPAC1280 library (AID 687035; in the data active = inhibition above about 37%)", "conditions": "Purified HCV NS3 helicase, Cy5-dT15 ssDNA binding fluorescence polarization; stronger effect = higher value; concentration not given here"}, "[13]": {"assay": "Cy5 fluorescence quenching or enhancement artefacts, artefact control for HCV NS3 helicase inhibitor project, biochemical, LOPAC1280 (AID 687037)", "conditions": "Cy5-DNA-NS3h complex fluorescence interference counterscreen"}, "[14]": {"assay": "phospholipid biosynthesis inhibitors in animal cells, primary screen, cell-based, LOPAC library, screen 4 (AID 1347384)", "conditions": "phospholipid biosynthesis inhibition screen, at 10 µM"}, "[15]": {"assay": "growth inhibition of DIPG glioma cells, dose response, cell-based, SU-DIPG-XIII, MIPE4.0, CellTiter-Glo, qHTS (AID 1347061; cut-off not given, nearly all actives have AC50 up to about 37 µM;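 note: cells exposed to compound for 48 hours before readout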)", "conditions": "SU-DIPG-XIII viability, CellTiter-Glo ATP luminescence"}}, "note": "Results filed as inconclusive are left out. For part of these data: Entries with a potency or affinity are not part of this list. The source made the active and inactive calls. Unless noted, the rule behind the calls is not given here."}
{"smiles": "CN(N=O)C(=O)N[C@@H]1[C@@H](O)[C@H](O)[C@@H](CO)O[C@@H]1O", "values": [{"measurement": "inhibition", "setting": "[1]", "value": -0.83, "unit": "%"}, {"measurement": "score", "setting": "[2]", "value": 1.48}, {"measurement": "rescue above control", "setting": "[3]", "value": -12.1}, {"measurement": "cytochrome c release ratio", "setting": "[4]", "value": 1.09}, {"measurement": "inhibition of aggregation", "setting": "[5]", "value": 69, "unit": "%"}, {"measurement": "glutamate uptake change", "setting": "[6]", "value": -14.8, "unit": "%"}, {"measurement": "inclusion score", "setting": "[7]", "value": 2}, {"measurement": "aggregation suppression score", "setting": "[8]", "value": 1.03}, {"measurement": "outcome", "setting": "[9]", "value": "inactive"}]}
{"smiles": "N=C(N=C(N)N)N1CCOCC1", "values": [{"measurement": "fluorescence slope change", "setting": "[10]", "value": "25.2% (inactive)"}]}
{"smiles": "CNCCCC1c2ccccc2C=Cc2ccccc21", "values": [{"measurement": "period change", "setting": "[11]", "value": "-0.13 h (inactive)"}, {"measurement": "inhibition", "setting": "[12]", "value": "-3% (inactive)"}, {"measurement": "fluorescence ratio (interference)", "setting": "[13]", "value": "0.9 (inactive)"}, {"measurement": "outcome", "setting": "[14]", "value": "inactive"}]}
{"smiles": "CC(C)(Oc1ccc(C2CC2(Cl)Cl)cc1)C(=O)O", "note": "(stereo not given)", "values": [{"measurement": "period change", "setting": "[11]", "value": "0.045 h (inactive)"}, {"measurement": "inhibition", "setting": "[12]", "value": "-1% (inactive)"}, {"measurement": "fluorescence ratio (interference)", "setting": "[13]", "value": "1 (inactive)"}, {"measurement": "outcome", "setting": "[15]", "value": "inactive"}, {"measurement": "outcome", "setting": "[14]", "value": "inactive"}]}
{"smiles": "Clc1ccc(Cn2c(CN3CCCC3)nc3ccccc32)cc1", "values": [{"measurement": "fluorescence slope change", "setting": "[10]", "value": "82.8% (active)"}, {"measurement": "period change", "setting": "[11]", "value": "0.175 h (inactive)"}, {"measurement": "inhibition", "setting": "[12]", "value": "0% (inactive)"}, {"measurement": "fluorescence ratio (interference)", "setting": "[13]", "value": "1 (inactive)"}, {"measurement": "outcome", "setting": "[14]", "value": "inactive"}]}
{"smiles": "CC(=O)Oc1cc(C(C)C)c(OCCN(C)C)cc1C", "values": [{"measurement": "period change", "setting": "[11]", "value": "-0.155 h (inactive)"}, {"measurement": "inhibition", "setting": "[12]", "value": "-6% (inactive)"}, {"measurement": "fluorescence ratio (interference)", "setting": "[13]", "value": "1 (inactive)"}, {"measurement": "outcome", "setting": "[14]", "value": "inactive"}]}
{"smiles": "CN(C)CCN(Cc1ccc(Cl)cc1)c1ccccn1", "values": [{"measurement": "fluorescence slope change", "setting": "[10]", "value": "92.6% (active)"}]}
{"smiles": "COc1cccc2c1C(=O)c1c(O)c3c(c(O)c1C2=O)C[C@@](O)(C(C)=O)C[C@@H]3O[C@H]1C[C@H](N)[C@H](O)[C@H](C)O1", "values": [{"measurement": "AC50", "setting": "[9]", "value": "118 nM (active)"}]}
{"smiles": "CC(C)Cn1cnc2c(N)nc3ccccc3c21", "values": [{"measurement": "outcome", "setting": "[9]", "value": "inactive"}]}
{"smiles": "C[C@H]1[C@H](NC(=O)/C(=N/OC(C)(C)C(=O)O)c2csc(N)n2)C(=O)N1S(=O)(=O)O", "note": "(stereo in doubt)", "values": [{"measurement": "outcome", "setting": "[15]", "value": "inactive"}]}
{"smiles": "Cn1c(=O)c2c(ncn2CC2OCCO2)n(C)c1=O", "values": [{"measurement": "outcome", "setting": "[9]", "value": "inactive"}]}
{"smiles": "Cc1cc(=O)oc2cc(O)ccc12", "values": [{"measurement": "AC50", "setting": "[15]", "value": "418 nM (active)"}]}
{"smiles": "CCN(CC)C(=O)c1ccc(O)c(OC)c1", "values": [{"measurement": "fluorescence slope change", "setting": "[10]", "value": "53.1% (active)"}, {"measurement": "period change", "setting": "[11]", "value": "-1.55 h (active)"}, {"measurement": "inhibition", "setting": "[12]", "value": "0% (inactive)"}, {"measurement": "fluorescence ratio (interference)", "setting": "[13]", "value": "1 (inactive)"}, {"measurement": "outcome", "setting": "[14]", "value": "inactive"}]}
{"smiles": "COc1ccc2[nH]c(S(=O)Cc3ncc(C)c(OC)c3C)nc2n1", "note": "(stereo not given)", "values": [{"measurement": "outcome", "setting": "[9]", "value": "inactive"}]}
{"smiles": "Cc1nc(Nc2ncc(C(=O)Nc3c(C)cccc3Cl)s2)cc(N2CCN(CCO)CC2)n1", "values": [{"measurement": "AC50", "setting": "[9]", "value": "16600 nM (active)"}]}
{"smiles": "COc1cc2c(c(OC)c1OC)-c1ccc(OC)c(=O)cc1[C@@H](NC(C)=O)CC2", "values": [{"measurement": "fluorescence slope change", "setting": "[10]", "value": "7.7% (inactive)"}, {"measurement": "inhibition", "setting": "[1]", "value": -76.8, "unit": "%"}, {"measurement": "score", "setting": "[2]", "value": 1.26}, {"measurement": "rescue above control", "setting": "[3]", "value": -5.06}, {"measurement": "cytochrome c release ratio", "setting": "[4]", "value": 0.87}, {"measurement": "inhibition of aggregation", "setting": "[5]", "value": 97.2, "unit": "%"}, {"measurement": "glutamate uptake change", "setting": "[6]", "value": -10.3, "unit": "%"}, {"measurement": "aggregation suppression score", "setting": "[8]", "value": 1.64}, {"measurement": "period change", "setting": "[11]", "value": "-0.41 h (inactive)"}, {"measurement": "inhibition", "setting": "[12]", "value": "-1% (inactive)"}, {"measurement": "fluorescence ratio (interference)", "setting": "[13]", "value": "1 (inactive)"}, {"measurement": "AC50", "setting": "[9]", "value": "29.5 nM (active)"}, {"measurement": "outcome", "setting": "[14]", "value": "inactive"}]}
{"smiles": "OC(CCN1CCCCC1)(c1ccccc1)C1CC2C=CC1C2", "note": "(stereo not given)", "values": [{"measurement": "fluorescence slope change", "setting": "[10]", "value": "23% (inactive)"}, {"measurement": "inhibition", "setting": "[12]", "value": "-3% (inactive)"}, {"measurement": "fluorescence ratio (interference)", "setting": "[13]", "value": "1 (inactive)"}, {"measurement": "outcome", "setting": "[15]", "value": "inactive"}, {"measurement": "outcome", "setting": "[14]", "value": "inactive"}]}
{"smiles": "O=C1Cc2cc(CCN3CCN(c4nsc5ccccc45)CC3)c(Cl)cc2N1", "values": [{"measurement": "inhibition", "setting": "[12]", "value": "2% (inactive)"}, {"measurement": "fluorescence ratio (interference)", "setting": "[13]", "value": "1 (inactive)"}, {"measurement": "outcome", "setting": "[14]", "value": "inactive"}]}
{"smiles": "O=[N+]([O-])c1ccc(O)c2ncccc12", "values": [{"measurement": "AC50", "setting": "[9]", "value": "6610 nM (active)"}]}
{"smiles": "O=C(O)c1cc(=O)[nH]c(=O)[nH]1", "values": [{"measurement": "outcome", "setting": "[9]", "value": "inactive"}]}
{"smiles": "NCCCNCCSP(=O)(O)O", "values": [{"measurement": "period change", "setting": "[11]", "value": "-0.025 h (inactive)"}, {"measurement": "inhibition", "setting": "[12]", "value": "-3% (inactive)"}, {"measurement": "fluorescence ratio (interference)", "setting": "[13]", "value": "1 (inactive)"}, {"measurement": "outcome", "setting": "[14]", "value": "inactive"}]}
{"smiles": "COc1c(C)c2c(c(O)c1C/C=C(\\C)CCC(=O)OCCN1CCOCC1)C(=O)OC2", "values": [{"measurement": "AC50", "setting": "[9]", "value": "590 nM (active)"}]}
{"smiles": "NC(N)=NC(N)=NCCc1ccccc1", "values": [{"measurement": "fluorescence slope change", "setting": "[10]", "value": "100% (active)"}, {"measurement": "outcome", "setting": "[9]", "value": "inactive"}]}
{"smiles": "CN1CCN(c2c(F)cc3c(=O)c(C(=O)O)cn(CCF)c3c2F)CC1", "values": [{"measurement": "outcome", "setting": "[15]", "value": "inactive"}]}
{"smiles": "CC(=O)c1ccc2c(c1)N(CCCN(C)C)c1ccccc1S2", "values": [{"measurement": "fluorescence slope change", "setting": "[10]", "value": "72% (active)"}, {"measurement": "outcome", "setting": "[14]", "value": "inactive"}]}
{"smiles": "CCN(C)C(=O)Oc1cccc([C@H](C)N(C)C)c1", "values": [{"measurement": "outcome", "setting": "[15]", "value": "inactive"}]}
